Screens from PubChem BioAssay.
KDM5B inh: KDM5B demethylase inhibition | Potency, µM (highest dose often 57.7 µM), hits mostly inhibitors | Q9UGL1 | actives 2.6% (n = 220,000) | KDM5B demethylase, FDH-coupled NADH fluorescence (FDH is formaldehyde dehydrogenase) | AID 1347165; active = well fitted inhibition curve with a large enough effect; also: 0% is about no effect; nearly all actives have a fitted effect of over 70% in size
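Compound dilutions met 200 nM (final) KDM5BΔAP for 10 min at room temperature before substrate addition. The substrate mix held 12.5 µM H3K4me3 with cofactors 25 µM α-ketoglutarate and 50 µM Fe²⁺. NADH signal gain over 30 min defined activity.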
An asterisk follows results filed as active; i = inactive. The sample as a whole holds a higher share of hits than the screen did. Potency is read from the fitted curve at half-maximal effect.

SMILES | KDM5B inh
O=C1NCCCN1C1CCN(Cc2cccnc2)CC1 | i
O=C(Nc1ccc(Br)cc1)C1=C(c2ccccc2)SCCO1 | i
CCOc1ccccc1C(=O)NC(C)C(=O)N1CCN(c2ccccn2)CC1 (centres undefined) | 22µM*
Cc1nn(CC(=O)NCc2cccs2)c(=O)c2nc(C(C)C)sc12 | i
O=C(Nc1ccccc1)C1CCN(C(=O)c2nn(-c3ccccc3)c(=O)c3ccccc23)CC1 | i
O=C(c1cc(Cl)ccc1F)N1CCN(C(=O)c2nnn3c2COC(c2ccccc2)C3)CC1 (centres undefined) | i
Cc1ccc(Cl)cc1NC(=O)COc1ncnc2ccccc12 | i
CCC(CC)C(=O)NC[C@H]1O[C@@H](CC(=O)N2CCN(c3ccccn3)CC2)[C@H](O)[C@@H]1O | 32µM*
Cn1nc(C2CCNC2)c2c(C(=O)N3CCOCC3)cc(C3CC3)nc21 (centres undefined) | 89µM*
COCCn1c(SCC(C#N)CCC#N)nnc1-c1ccc(Cl)cc1 (centres undefined) | i
COCCNC(=O)c1ccc(CC2CCN(C(=O)CN3CCCCCC3)CC2)cc1 | i
Cc1cc(C[C@@H]2COC[C@@H]2NC(=O)CCCn2cncn2)on1 | i
Cc1cc(C)cc(N2CC(c3nc(-c4ccc5c(c4)OCO5)no3)CC2=O)c1 (centres undefined) | i
O=C(c1nc(-c2ccc(F)cc2)c2ccccn12)N1CCOCC1 | 32µM*
Cc1ccc(-c2cc3c(=O)n(CCNC(=O)c4ccc[nH]c4=O)ccn3n2)cc1C | 35µM*
CCc1cccc(NC(=O)c2nnn3cc(C)[nH]c(=O)c23)c1 | i
COc1cccc(-c2ccc(NC(=O)C3CCCN3C(=O)C3(C)CC3)cc2)c1 (centres undefined) | i
COCCNc1ncc(-c2cccc(NC(C)=O)c2)c2c1OCC2 | 40µM*
Cc1ccc2[nH]c(CN3CC[C@H]4NCCC[C@]4(CO)C3)cc(=O)c2c1 | 13µM*
CC(C)CNC(=O)c1cccc(NC(=O)C2CCCCC2)c1 | i
CC(C)(C)C(=O)NCc1ccc(-c2nc3ccccc3s2)cc1 | i
CC1(C(=O)NCCCn2ccnc2)CCc2cnc(NCc3ccccc3)nc21 (centres undefined) | 40µM*
C#CCNC(=O)CSc1nc2ccccc2nc1C | i
O=C(OC1CCCCC1)c1nn(-c2ccccc2)c(=O)c2ccccc12 | i
Cc1cccc(N(CC(=O)Nc2c(C)cccc2C)S(C)(=O)=O)c1C | i
SMILES | KDM5B inh
COc1ccc(OCc2ccc(C(=O)NCc3ccccc3)cc2)cc1 | i
Cc1cccc(-c2ccccc2C=O)c1 | i
COc1cccc(NC(=O)NC[C@@H]2C=C(C)[C@H](CC(=O)N3CCN(c4ccccn4)CC3)C[C@H]2C(C)C)c1 | 32µM*
CC1CCN(S(=O)(=O)c2cn(CC(=O)Nc3cccc(-c4ccno4)c3)cn2)CC1 | i
O=C(NCCc1ccccc1F)c1cc(Br)cn2ccnc12 | 28µM*
CCOc1cc(C2N=C(N)Nc3nc4cc5c(cc4n32)OCCCO5)cc(Cl)c1O (centres undefined) | i
Cc1cc(C(=O)NCC2CC2)c2c(C3CCNC3)noc2n1 (centres undefined) | i
Cc1cc(C)n(CCc2c(-c3ccccc3)ncn2CCCc2cccnc2)n1 | i
CCc1nnc2sc(-c3ccc(CNC(=O)c4ccc(F)cc4)cc3)nn12 | i
CC(C)(CC(=O)O)CC(=O)Nc1ccccc1 | i
Cc1cccc(C(=O)Nc2nonc2-c2ccc(Cl)cc2)c1 | i
S=C(NCCc1ccccc1)NCc1cccc(Br)c1 | i
COc1ccc(-c2cc(N3CCCN(C(=O)c4ccc(OC)c(F)c4)CC3)n[nH]2)cc1 | i
Cc1ccc(S(=O)(=O)N2CCN(C(=O)c3cc4c(s3)CCC4)CC2)cc1 | i
O=c1cc(-c2ccccc2)nc2n(Cc3cccc(F)c3)c3ccccc3n12 | i
CNc1c(NC(=O)Nc2ccccc2C(F)(F)F)c(=O)oc2ccccc12 | i
O=C(Nc1cccc(C(F)(F)F)c1)O[C@@H]1CO[C@H]2[C@@H]1OC[C@@H]2n1nnnc1SC1CCCC1 | i
CC(C)NC(=S)N/N=C/c1ccccc1Br | i
O=C(CSc1ccc(Cl)cc1)NCCSc1nc2ccccc2s1 | i
CCOP(=O)(OCC)c1nc(-c2ccc([N+](=O)[O-])cc2)oc1NCc1ccc(C)cc1 | i
O=c1c2cc(-c3ccc(F)cc3)nn2ccn1CC(O)c1ccc(F)cc1 (centres undefined) | 20µM*
CCCCCCCCCCCCSCCC(=O)O | i
O=c1oc2ccccc2c(Sc2ccccc2)c1Sc1ccccc1 | i
CC(=O)NC1(C)CCN(Cc2cnc(-c3cccc(N(C)C)c3)s2)CC1 | i
Cc1ccc(C)c(C(=O)C(C)n2cnc3c2c(=O)n(C)c(=O)n3C)c1 (centres undefined) | i
SMILES | KDM5B inh
Cn1nc(C2CCNC2)c2c(C(=O)NC3CC3)cc(C3CC3)nc21 (centres undefined) | 100µM*
O=C(NCc1ccccc1Cl)c1ccccc1-c1ccccc1 | i
Cc1ccc(C)c(-c2cc3c(=O)n(CCNC(=O)c4ccccc4Cl)ccn3n2)c1 | i
Cc1ccc(S(=O)(=O)c2nnn3c2nc(N2CCN(c4ccccc4F)CC2)c2ccccc23)cc1C | i
COc1ccc(C(NC(=O)NCc2ccccc2)c2ccc(OC)cc2)cc1 | i
Cc1nccc(N2CCN(C(=O)N3CCOCC3)CC(C(=O)O)C2)n1 (centres undefined) | i
Cc1cc(C)nc(-n2nc(C)c3c2NC(=O)CC3c2ccccc2OC(C)C)n1 (centres undefined) | i
CN(C)C[C@@H]1CN(c2ccccn2)C[C@H]1NC(=O)c1ccc(C#N)cc1 | i
O=[S+]([O-])(c1ccc(Br)cc1)c1nnn2c1nc(NCc1ccc(F)cc1)c1ccccc12 | i
O=C(CCNc1c(-c2cccc(F)c2)nc2cnccn12)NCC1CCCO1 (centres undefined) | 28µM*
CC(=O)Nc1cccc(-c2cc(C3=CCOCC3)c3cncn3c2)c1 | 40µM*
Cn1c(=O)c2c(-c3ccccc3)n3c(c2n(C)c1=O)C(c1ccc(O)cc1)OCC3(C)C (centres undefined) | i
Cc1ccc(CN(c2ccc(C(=O)NC(C(C)C)C(C)C)cc2)S(C)(=O)=O)cc1 | i
Cc1cc(-c2cc3c(cn2)CN(Cc2cccc(F)c2)CCN3)ccn1 | i
COc1cccc(Nc2ncc3c(n2)C(C)(C(=O)N2CC[S+](=O)([O-])CC2)CC3)c1 (centres undefined) | i
O=C(/C=C/c1ccc(-c2cccc(Cl)c2)o1)c1cc(Cl)ccc1Cl | i
CCN(Cc1nc2cc(Cl)ccc2c(=O)[nH]1)C(=O)CNC(=O)c1cccc(C)c1 | i
O=C(c1ccc2cc[nH]c2c1)N1C[C@@H](CO)[C@H](c2nc(C3CC3)no2)C1 | 32µM*
Fc1ccc(-c2noc([C@@H]3CCCN3Cc3ccc(C(F)(F)F)cc3)n2)nc1 | i
O=C(Cn1nc(-c2ccc(F)cc2)ccc1=O)NC1CCCc2c1[nH]c1ccccc21 (centres undefined) | 14µM*
O=C(NC1CCCN(c2cc(-c3ccc(F)cc3)[nH]n2)C1)c1ccc(F)cc1Cl (centres undefined) | i
Cc1ccc(CNC(=O)Cc2nn(C)c(=O)c3ccccc23)cc1F | i
CCCCN1CCN(C(=O)c2cn3ccnc(-c4ccccc4)c3n2)CC1 | i
COCCOc1ccc(S(=O)(=O)N(C)C(C)(C)C(=O)OC)cc1 | i
